Compound activity from PubChem.
Rows were chosen to be rich in hits. Some 5.2% of all compounds tested hit in one or more screens of this group.
Vif inh: HIV Vif self-association inhibitors, primary screen, imaging, HEK293T, single point | AID 602346, 2012 | 0.35% of 340,000 active | inhibition, % at 7.49 µM | HEK293T cells, Vif self-association by quenched fluorescence, 24 h; in the data active means inhibition above about 50%, passing the limit was not always enough; inconclusive means no clear call, values can overlap the other calls; inactive means below about 31%
esBAF inh: Bmi1 luciferase reporter increase in mESCs, primary screen, esBAF inhibitor project, mouse ES cells, Bmi1 luciferase knock-in, single point; 24 h; 100% = twice the neutral-well signal; reporter increase, % at 12.5 µM; 2% of 350,000 active; in the data active means activation above about 40%; inconclusive means no clear call, values can overlap the other calls;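 further: 0% = median of the plate's neutral control wells and 100% = double that signal; a rise in the Bmi1 reporter signal indicates esBAF inhibition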
SKN-1 block: suppressors of acrylamide-induced Pgst-4::GFP reporter in worms, primary screen, SKN-1 inhibitor project, whole organism, uHTS, GFP/RFP fluorescence ratio, strain VP596; C. elegans VP596 Pgst-4::GFP/RFP ratio, 24 h; inhibition, % at 21.8 µM; 0.49% of 360,000 active;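 active means interference check ratio from 0.5 to 1.5 plus GFP to RFP signal ratio inhibition reaching or exceeding a fixed threshold, cut at about 30% in these data, passing the limit was not always enough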
NadD inh: inhibitors of S. aureus NadD, primary screen, biochemical, colorimetric, uHTS | purified NadD enzyme, colorimetric absorbance read-out | inhibition, % at 20 µM | 0.78% of 360,000 active; in the data active means inhibition above about 26%
GRIN3A LBD mod: binders of NR3A ligand-binding domain, primary screen, biophysical, differential scanning fluorimetry, uHTS; Glutamate receptor ionotropic, NMDA 3A (GRIN3A) ligand-binding domain; NR3A LBD differential scanning fluorimetry, Tm shift; 0% = protein alone, 100% = glycine-bound protein; Tm shift relative to glycine control, % at 25 µM; 2.5% of 340,000 active;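 active means melting temperature shift of at least 10% of the positive control shift, at one fixed dose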
SMARCA2 act: SMARCA2 (BRM) function activators, primary screen, cell-based, luminescence, high throughput | MG213 cells, MMTV-luciferase reporter, dexamethasone, overnight | 1% of 370,000 active | activation, % at 9.1 µM | AID 652017, 2013; in the data active means activation above about 7.8%;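 further: 0% = vehicle wells and 100% = reference activator wells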
Numbers without * were called inactive; ? = inconclusive; nt = no result given.

SMILES	Vif inh	esBAF inh	SKN-1 block	NadD inh	GRIN3A LBD mod	SMARCA2 act
COCC(=O)N[C@H]1CC[C@@H](CC(=O)N2CCCCC2)O[C@@H]1CO	nt	-6.5	nt	nt	nt	nt
O=C1c2cc(Br)ccc2N(Cc2ccc(Br)cc2)S(=O)(=O)C1c1cc(Cl)c(Cl)cc1[N+](=O)[O-] (stereo not given)	5.0	-1.1	-5.0	32.3*	-3.0	nt
Cc1ccc(NC(=O)c2cc(-c3cccs3)on2)cc1C	2.1	51.7*	-8.7	-7.3	-9.9	3.1
CN1CCc2c(sc(NC(=O)c3ccco3)c2C(N)=O)C1	1.5	-0.8	19.9	-2.9	0.3	8.0*
Cc1ccc(-c2ccc3c(c2)O[C@@H](CN(C)S(C)(=O)=O)[C@@H](C)CN([C@H](C)CO)S3(=O)=O)cc1	nt	1.3	nt	nt	nt	nt
COc1cc2c(cc1NC(=O)CSc1nc3ccccc3[nH]1)oc1ccccc12	-1.9	5.6	-5.0	14.6	14.2*	nt
Cc1noc(C)c1NC(=O)NCC[C@@H]1CC[C@H](NC(=O)c2ccc(F)cc2)[C@H](CO)O1	nt	-2.1	nt	nt	nt	nt
Cc1ccc(OCC(O)Cn2c(NCCc3ccccc3)nc3c2c(=O)[nH]c(=O)n3C)cc1 (stereo not given)	-2.3	13.3	-2.4	-5.0	10.7*	3.6
C[C@H]1CN([C@@H](C)CO)C(=O)c2cccc(NC(=O)c3cnccn3)c2O[C@H]1CN(C)Cc1ccc2c(c1)OCO2	nt	-4.6	nt	nt	nt	nt
Cc1[nH]c2ccccc2c1C(=O)/C=C\c1ccccc1Cl	-13.3	nt	1.5	-12.8	10.6*	1.2
Cc1ccc(NCc2nc3ccccc3n2C)cc1C	-3.9	51.3*	13.5	0.7	-0.2	6.1
COc1ccc(NC(=O)Nc2ccc3c(c2)CC(=O)N([C@H](C)CO)C[C@@H](C)[C@@H](CN(C)C(=O)Nc2ccccc2)O3)cc1	nt	-4.3	nt	nt	nt	nt
CCn1c(O)c(C=NC2CCCC2)sc1=S	-2.2	44.6*	-2.2	-6.4	-0.3	-3.1
COc1ccccc1NC(=O)COc1ccc(/C=N/NC(=O)c2cccnc2)cc1	-4.9	-3.6	-0.1	1.9	-9.3	-0.8
Cc1ccc(N(CC(=O)O)S(C)(=O)=O)cc1Cl	15.9	-1.3	-1.0	-0.4	11.5*	-3.4
CC1=NN2C(=N)/C(=C\c3cc(C)n(-c4ccccc4)c3C)C(=O)N=C2S1	-5.4	nt	8.5	2.6	1.0	0.9
CCOC(=O)c1c(C)[nH]c(C(=O)OCC(=O)NCc2ccc(F)cc2)c1C	-3.9	15.8	-0.9	0.4	-0.3	-2.4
CCOC(=O)c1c(C)[nH]c(C(=O)N/N=C/c2cc([N+](=O)[O-])ccc2O)c1C	9.3	4.4	-0.9	33.3*	-0.7	-1.3
COc1ccccc1S(=O)(=O)N[C@@H]1C=C[C@H](CC(=O)N2CCCCC2)O[C@@H]1CO	nt	3.4	nt	nt	nt	nt
O=C(Nc1nccs1)c1ccc2ccccc2n1	-1.8	0.4	57.0*	-0.5	0.9	2.3
COc1cccc(C(=O)OCC(=O)NC23CC4CC(CC(C4)C2)C3)c1	25.6	-3.3	5.4	-5.0	-0.6	0.0
O=C(CSc1ncn(-c2ccccc2)n1)Nc1ccc2c(c1)OCO2	-10.4	-6.6	5.5	1.1	12.8*	0.7
CO[C@@H]1CN(C)C(=O)c2ccc(NS(=O)(=O)c3cccc(Cl)c3)cc2OC[C@H](C)NC[C@@H]1C	nt	-0.2	nt	nt	nt	nt
COc1ccc(NC(=O)Nc2ccc3c(c2)C(=O)N([C@H](C)CO)C[C@H](C)[C@@H](CN(C)S(=O)(=O)c2cn(C)cn2)OCCCC[C@@H](C)O3)cc1	nt	2.5	nt	nt	nt	nt
COCCn1c(NCc2ccccc2)nc2c1c(=O)[nH]c(=O)n2C	0.6	-0.8	0.1	-0.2	2.8	-0.6
SMILES	Vif inh	esBAF inh	SKN-1 block	NadD inh	GRIN3A LBD mod	SMARCA2 act
CC(C)CC#Cc1cnc2c(c1)C(=O)N([C@H](C)CO)C[C@@H](C)[C@H](CN(C)C(=O)c1ccc3c(c1)OCO3)O2	nt	3.6	nt	nt	nt	nt
CCCSc1ccc(C(=O)Nc2ccc(F)cc2F)cn1	-6.1	46.0*	12.4	-4.4	-0.5	6.2
CC(C)NC(=O)N[C@@H]1CC[C@H](CC(=O)NCc2ccc(Oc3ccccc3)cc2)O[C@H]1CO	nt	-2.5	nt	nt	nt	nt
Cc1ccc(N2CCN(S(=O)(=O)c3nnc(NC(=O)c4ccccc4)s3)CC2)cc1	nt	-2.7	-7.5	11.9	10.0*	1.5
Cc1nn(CC(=O)NC(=O)c2ccccc2)c(C)c1[N+](=O)[O-]	54.3*	-5.0	-8.9	-4.3	-1.8	-2.3
O=C(N[C@H]1CC[C@H](CCNC(=O)C2CCC2)O[C@H]1CO)c1ccncc1	nt	-1.6	nt	nt	nt	nt
Cc1cc(=O)[nH]c2ccccc12	16.6	0.6	6.9	-4.3	0.0	-4.6
COc1cc(NC(=O)c2ccccc2)cc(OC)c1	-6.5	64.9*	-11.8	-1.7	-0.9	3.1
Nc1nn(-c2ccccc2)c(N)c1N=Nc1ccc2c(c1)OCO2	nt	nt	10.4	-0.3	-8.0	7.1
COc1ccc(/C(N)=N/OC(=O)/C=C/c2ccccc2)cc1	0.7	26.9	4.6	-0.2	7.6	1.6
O=C(N/N=C/c1cccc(O)c1)c1cc(-c2ccccc2)nc2ccccc12	3.7	9.1	12.9	6.7	14.6*	-1.9
COc1ccccc1NCC(O)Cn1c2ccccc2c2ccccc21 (stereo not given)	-18.6	5.5	5.1	3.2	11.2*	-2.9
CC(=O)NCC(=O)OCC(=O)Nc1ccc(C(C)=O)cc1	0.5	-7.3	14.6	0.3	13.1*	0.7
C[C@@H]1CN([C@@H](C)CO)S(=O)(=O)c2ccc(Br)cc2O[C@@H]1CN(C)Cc1ccc(C(=O)O)cc1	nt	0.8	nt	nt	nt	nt
C[C@H]1CN([C@@H](C)CO)S(=O)(=O)c2ccc(C3=CCCC3)cc2O[C@@H]1CN(C)C(=O)c1cccnc1	nt	-0.7	nt	nt	nt	nt
COc1ccc(NC(=O)C/C(C)=N/NC(=O)c2cccs2)c([N+](=O)[O-])c1	-14.5	2.3	15.5	-3.1	-0.2	6.7
CC1(C)CC(=O)C2=C(C1)N(Cc1ccco1)C(=O)C2(O)C(F)(F)F (stereo not given)	-1.7	nt	7.5	5.8	68.5*	7.7
COc1ccccc1OCC(O)Cn1c(Br)nc2c1c(=O)[nH]c(=O)n2C (stereo not given)	nt	-6.1	-7.2	0.5	-0.2	0.7
